In all, about 360,000 compounds went through this assay and about 1,300 (0.36%) were called active.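 The calls were made as follows: active = inhibition above the mean of all tested compounds plus 3 SD (cut at about 70% in these data); inactive = the rest.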 The full list was thinned out, with actives kept by preference.
Each compound was assayed against Photoreceptor-specific nuclear receptor (Homo sapiens) (UniProt Q9Y5X4) (assay: NCOR release from NR2E3 in cells – cell-based, luminescence, CHO-S, Gal4-NCOR/VP16-NR2E3, primary screen (AID 602229;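 also: 0% = DMSO with NR2E3 transfected cells and 100% = cells lacking NR2E3 construct; higher means lower luciferase signal from less NR2E3 corepressor binding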)). Conditions: CHO-S Gal4-NCOR/VP16-NR2E3 two-hybrid, luciferase; at 3.98 µM; active compounds read high.
Sequence of Photoreceptor-specific nuclear receptor (Homo sapiens) (Q9Y5X4 whole entry, looked up, the tested form may be a part): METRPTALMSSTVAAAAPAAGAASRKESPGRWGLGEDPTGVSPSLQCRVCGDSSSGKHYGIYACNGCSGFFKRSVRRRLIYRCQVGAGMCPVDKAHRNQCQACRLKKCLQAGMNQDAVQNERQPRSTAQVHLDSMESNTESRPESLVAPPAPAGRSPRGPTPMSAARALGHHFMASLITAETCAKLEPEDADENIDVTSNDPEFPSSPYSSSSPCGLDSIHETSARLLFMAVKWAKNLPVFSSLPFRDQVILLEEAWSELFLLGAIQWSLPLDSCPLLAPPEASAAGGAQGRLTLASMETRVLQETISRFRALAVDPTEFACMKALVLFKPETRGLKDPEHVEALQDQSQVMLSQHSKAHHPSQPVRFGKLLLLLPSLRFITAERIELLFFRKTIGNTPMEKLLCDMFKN

Row | Compound | inhibition of corepressor binding
1 | COc1cc(NC(=O)c2ccccc2NS(=O)(=O)c2ccc(Cl)s2)cc(OC)c1 | 97.8% (active)
2 | Oc1c(Cl)cc(Cl)c(Cl)c1Cc1c(O)c(Cl)cc(Cl)c1Cl | 90.7% (active)
3 | C[C@@H]1NC(=O)c2cc([N+](=O)[O-])cc(F)c2NCCC[C@@H](C(N)=O)NC(=O)[C@H](CC(N)=O)NC1=O | -1.65% (inactive)
4 | NC(=O)C1CCN(CC(O)CSc2ccc(F)cc2)CC1 (stereo not drawn) | -11.6% (inactive)
5 | O=C(c1ccc(N2CCCC2=O)cc1)N1CCN(c2ccc(C(F)(F)F)cc2[N+](=O)[O-])CC1 | 82.8% (active)
6 | NC(=O)COC(=O)c1ccc2c(c1)C(=O)N(Cc1ccco1)C2=O | -5.79% (inactive)
7 | Cn1cc(CN2CCCCC2c2ccccn2)c(-c2ccc3c(c2)OCCO3)n1 (stereo not drawn) | -4.51% (inactive)
8 | CN(C)C1CN(Cc2cn(Cc3ccccc3)nn2)S(=O)(=O)C1 (stereo not drawn) | -4.65% (inactive)
9 | Cc1cc(C)n(CCC(=O)N2CCN(S(=O)(=O)c3ccc(C)c(C)c3)CC2)n1 | 3.36% (inactive)
10 | Cc1nc2c(OCc3cccc(Cl)c3)cccn2c1N(C)CC1CC1 | 79.4% (active)
11 | Cc1nc2c(OCc3ccc(Cl)cc3Cl)cccn2c1N(C)CC1CC1 | -9.82% (inactive)
12 | COc1ccc(C(=O)OCC(=O)Nc2cc(C)on2)cc1F | 20.3% (inactive)
13 | CC(C)N=C1CCCC1C(=S)SSC(=S)C1CCCC1=NC(C)C (stereo not drawn) | 82.3% (active)
14 | CC(C)OC(=O)c1ccc(NCc2cc(O)ccc2O)cc1Cl | -8.58% (inactive)
15 | CC(C)(CNC(=O)c1ccc(Cl)c(S(=O)(=O)N2CCc3ccccc3C2)c1)N1CCOCC1 | -7.92% (inactive)
16 | Cc1ccc(S(=O)(=O)N2CCN(c3ncnc4ccccc34)CC2)cc1 | 89.9% (active)
17 | CCn1nc(C)c(CN2CCN(Cc3ccc(OC)c(C)c3C)C(CCO)C2)c1C (stereo not drawn) | -29.8% (inactive)
18 | O=C(C1CCC1)N1CCc2cc(S(=O)(=O)NCc3cccnc3)ccc21 | 10% (inactive)
19 | CN(O)C(=S)c1ccccc1 | 98.8% (active)
20 | Cc1nc2c(OCc3ccc(Cl)cc3)cccn2c1N(C)Cc1cccs1 | -14.4% (inactive)

Row | Compound | inhibition of corepressor binding
21 | Cc1ccc(C)c(NC(=O)COC(=O)c2nn(C)c(=O)c3ccccc23)c1 | 8.19% (inactive)
22 | CCCCC(=O)N(c1ccc(OC)cc1)C1C=CS(=O)(=O)C1 (stereo not drawn) | -26% (inactive)
23 | CCOC(=O)C(CO)NC(=O)C1(NC(C)=O)CCCC1 (stereo not drawn) | -34.7% (inactive)
24 | CSCCC(c1nnnn1Cc1ccccc1)N1CCN(C/C=C/c2ccccc2)CC1 (stereo not drawn) | 4.41% (inactive)
25 | c1ccc(-c2nccc(-c3ccc(-n4cnc5ccccc54)cc3)n2)nc1 | 34.3% (inactive)
26 | CCN(CC)S(=O)(=O)c1ccc(N(C)CCc2ccc(OC)c(OC)c2)nc1 | 14.8% (inactive)
27 | CC(C)(C)C(=O)COC(=O)c1cc(S(=O)(=O)N2CCCCC2)ccc1N1CCOCC1 | -9.47% (inactive)
28 | O=C1C=C(c2ccnc3cc(Cl)ccc23)C[C@@H](c2ccc3c(c2)OCO3)C1 | 85.8% (active)
29 | CCCC(=O)Nc1nnc(CC(=O)OCC)s1 | 12.6% (inactive)
30 | CCc1nc(N2CCN(C(C)=O)CC2)c2c3c(sc2n1)CCCC3 | -27.3% (inactive)
31 | COc1ccc(C(=O)NC2CC(C)(C)Cc3c2cnn3-c2ccccc2C)o1 (stereo not drawn) | -34.2% (inactive)
32 | O=C(C1CCN(S(=O)(=O)c2ccc(Br)s2)CC1)N1CCN(c2ccccc2)CC1 | -1.63% (inactive)
33 | O=C(Nc1ccccc1Cl)/C(Cl)=C(\Cl)S(=O)c1ccccc1 (stereo not drawn) | 90.4% (active)
34 | O=C(COc1ncnc2ccccc12)NC(=O)NCc1ccccc1 | 9.2% (inactive)
35 | Cc1ccnc(NC(=O)Cn2ccc([N+](=O)[O-])n2)c1 | -2.77% (inactive)
36 | COc1ccc(OC)c(Nc2nc3ccccc3n3cnnc23)c1 | 19.4% (inactive)
37 | CCOC(=O)C1=C(CNC2CCCCC2)NC(=O)NC1c1cc(C)ccc1C (stereo not drawn) | -26.1% (inactive)
38 | FC(F)(F)c1nnc2c3ccccc3c(Cl)nn12 | -2.37% (inactive)
39 | COCCCn1cc(CN2CC(N(C)C)CS2(=O)=O)nn1 (stereo not drawn) | 20.1% (inactive)
40 | Cc1ccnc2nc(C(=O)Nc3nnc(-c4ccccc4)o3)nn12 | 0.21% (inactive)

Row | Compound | inhibition of corepressor binding
41 | N#C[C@]1(S(=O)(=O)c2ccccc2)C[C@@H]2ON=C(c3cccc(Br)c3)[C@@H]2C1 | 77.6% (active)
42 | COc1ccc(S(=O)(=O)N2CCCC2)c(C)c1C | -29.4% (inactive)
43 | CCN(CC)S(=O)(=O)c1ccc(N(C)Cc2cccc(OC)c2OC)nc1 | 2.59% (inactive)
44 | CCOC(=O)N1CCN(C(=O)C2CCN(c3ncnc4c3sc3cccc(F)c34)CC2)CC1 | 78.5% (active)
45 | CC(C)C1Nc2c(C(=O)O)cccc2C(Nc2ccccc2C(=O)O)C1(C)C (stereo not drawn) | 6.02% (inactive)
46 | COc1ccc(NC(=O)/C(Cl)=C(/Cl)S(=O)Cc2ccc(C)cc2)cn1 (stereo not drawn) | 84.1% (active)
47 | CN(CC(=O)Nc1cccc(F)c1)C(=O)C1=COCCO1 | -5.12% (inactive)
48 | CCNC(=O)N1CCNC(=O)C1CC(=O)Nc1ccc(C(=O)OCC)cc1 (stereo not drawn) | -12.7% (inactive)
49 | COc1ccc(S(=O)(=O)Nc2cccnc2)c(Cl)c1Cl | -20.2% (inactive)
50 | CCCN(CC(=O)Nc1ccc(C(N)=O)cc1)CC(=O)Nc1ccccc1C | 12.9% (inactive)
51 | N#CCCN(C(=O)Nc1ccc(Cl)c(Cl)c1)C1CCCCC1 | -1.19% (inactive)
52 | CC1CN(Cc2ccco2)C(=S)N(c2ccccc2)C1=O (stereo not drawn) | 10.4% (inactive)
53 | Cc1csc(OCC(=O)Nc2ccc(C)c(C)c2)n1 | -16.6% (inactive)
54 | CCCc1cc(=O)n2[nH]c(C)c(-c3ccc(Cl)cc3)c2n1 | 43.4% (inactive)
55 | Cc1ccc(N(CCC(=O)O)S(=O)(=O)c2cccc(C(F)(F)F)c2)cc1 | 4.8% (inactive)
56 | COc1ccc(C(C(=O)NCC2CCCO2)N(C(=O)Cn2nnc3ccccc32)c2ccc(NC(C)=O)cc2)cc1OC (stereo not drawn) | -35.2% (inactive)
57 | CC1(C)O[C@@H]2CC3C4C[C@H](F)C5=CC(=O)C=CC5(C)C4C(O)CC3(C)[C@]2(C(=O)CO)O1 (stereo partly drawn) | 7.42% (inactive)
58 | COc1cc(OC)cc(C2=Cc3ccccc3C(CC(=O)c3ccco3)N2c2ccc(-c3cnc(OC)nc3)cc2)c1 (stereo not drawn) | -30.9% (inactive)

Source: PubChem BioAssay AID602229 (The Scripps Research Institute Molecular Screening Center, 2012)
